Screens (PubChem)
Most compounds without a hit are left out; they make up all but 1.3% or so of the library.
EPAC1 antag: blocks human EPAC1 exchange factor | O95398 | EPAC1 GEF assay, Rap1b-BODIPY-GDP exchange fluorescence | Potency, µM (titrated, usually from 115 µM), for the others: top-dose activity change, negative = inhibition, usual class: inhibitors | 360,000 tested, 0.14% active | AID 720709;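 also: plate controls were vehicle for no effect and positive control for full effect; nearly all actives have a fitted effect of over 50% in size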
EPAC1 ag: agonists of human EPAC1 | EPAC1 agonist qHTS, biochemical assay; response scale: 100% = response to 6.5 mM cAMP | AID 720707 | 360,000 tested, 0.073% active | Potency, µM (doses to about 154 µM), without a hit: at the top dose activation, most hits filed as activators | O95398; also: nearly all actives have a fitted effect of over 60% in size
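Fluorescent GDP-exchange assay: 100 nM EPAC1 with 250 nM Rap1B preloaded with BODIPY-GDP and 50 uM GDP; compounds tested as concentration series, 5 min at room temperature, then read every 5 min for 30 min (ex 480/em 540 nm); normalized to 6.5 mM cAMP.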
EPAC2 antagonist: EPAC2 (human) antagonism. EPAC2 GEF exchange of Rap1B-BODIPY-GDP, fluorescence. 360,000 tested, 0.18% active. AID 720708. Potency, µM (doses to about 114 µM), for inactives: top-dose activity, negative = inhibition, hits mostly inhibitors. Q8WZA2; also: % is scaled to controls: 0 for no effect and ±100 for the full control effect; nearly all actives have a fitted effect of over 45% in size
EPAC2 ag: agonists of human EPAC2 (RAPGEF4); 360,000 tested, 0.079% active; EPAC2 activation, biochemical qHTS; response scale: 100% = 6.5 mM cAMP response; AID 720711; Q8WZA2; Potency, µM (series often up to 154 µM), for inactives: at the top dose activation, hits mostly activators; also: nearly all actives have a fitted effect of over 50% in size
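Exchange assay: 100 nM EPAC2 with 250 nM Rap1B-BODIPY-GDP and 50 uM GDP. Fluorescence (ex 480/em 540 nm) read every 5 min for 30 min at room temperature. Data normalized to 6.5 mM cAMP as agonist control.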
USP1-UAF1 inh: inhibitors of human USP1/UAF1 deubiquitinase | O94782 | recombinant USP1/UAF1, Ub-Rhodamine cleavage fluorescence | Potency, µM (doses to about 57.1 µM), without a hit: at the highest dose activity change, negative = inhibition, most hits filed as inhibitors | 390,000 tested, 0.23% active; also: % is scaled to controls: 0 for no effect and ±100 for the full control effect; nearly all actives have a fitted effect of over 60% in size
Target sequence (O94782 whole entry, looked up): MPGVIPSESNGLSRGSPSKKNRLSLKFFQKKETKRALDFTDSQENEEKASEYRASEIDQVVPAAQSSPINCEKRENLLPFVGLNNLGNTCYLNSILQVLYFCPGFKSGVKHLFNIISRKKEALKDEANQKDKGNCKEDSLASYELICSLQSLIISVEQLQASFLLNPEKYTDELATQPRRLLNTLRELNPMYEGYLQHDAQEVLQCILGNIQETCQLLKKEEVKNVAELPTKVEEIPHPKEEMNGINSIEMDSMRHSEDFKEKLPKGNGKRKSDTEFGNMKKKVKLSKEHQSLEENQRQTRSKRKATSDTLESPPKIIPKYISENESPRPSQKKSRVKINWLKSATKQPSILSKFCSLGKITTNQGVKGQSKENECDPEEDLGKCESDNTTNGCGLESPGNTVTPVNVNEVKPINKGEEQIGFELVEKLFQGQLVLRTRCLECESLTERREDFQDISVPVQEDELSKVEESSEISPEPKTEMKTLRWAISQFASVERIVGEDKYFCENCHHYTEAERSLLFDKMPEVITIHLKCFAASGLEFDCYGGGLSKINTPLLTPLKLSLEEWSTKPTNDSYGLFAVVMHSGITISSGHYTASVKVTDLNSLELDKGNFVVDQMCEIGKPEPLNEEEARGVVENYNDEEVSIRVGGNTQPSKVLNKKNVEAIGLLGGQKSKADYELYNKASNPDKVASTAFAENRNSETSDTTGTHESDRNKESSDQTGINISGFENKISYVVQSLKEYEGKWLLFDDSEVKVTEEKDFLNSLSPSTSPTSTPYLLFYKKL
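High-throughput fluorogenic screen: 1nM USP1/UAF1 complex, Ub-Rho substrate 150nM final, 50mM HEPES pH 7.8 with 0.5mM EDTA, 0.1 mg/ml BSA, 1mM TCEP and 0.01% Tween-20.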
ALOX12 inh: ALOX12 (human) lipoxygenase inhibition; P18054; purified 12hLO, xylenol orange hydroperoxide absorbance; Potency, µM (top dose mostly 108 µM), for inactives: at the top dose activity change, negative = inhibition, hits mostly inhibitors; 580,000 tested, 1.1% active; also: % is scaled to controls: 0 for no effect and ±100 for the full control effect
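Purified human 12hLO at 150 nM in 25 mM Hepes, 0.01% Triton X-100, pH 7.0, preincubated 15 min at room temperature with compound. Reaction started with 40 uM arachidonic acid, 30 min at room temperature. Hydroperoxide measured by Fe-xylenol orange, 573/405 nm absorbance ratio.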
Starred values were filed as active, the others as inactive; u = inconclusive; x = no result shown; ! = a repeat was not active; [ ] = another dose, or the depositor's remark. Calls follow the shape of the dose curve; as a rule, active = well fitted curve in the direction sought with a large enough effect; inconclusive = small, poorly fitted or top-dose-only effect, or another doubt; inactive = no such curve, though single readings can be large; an effect the other way counts as inactive or inconclusive. Potency is read from the fitted curve at half-maximal effect.

SMILES	EPAC1 antag	EPAC1 ag	EPAC2 antagonist	EPAC2 ag	USP1-UAF1 inh	ALOX12 inh
Cc1ccc(-n2c(C)cc(/C=C3/C(=O)NC(=O)N(C)C3=O)c2C)cc1	-1.5%	-5.2%	2.3%	11.4%	0.9%	-16.9%
Cc1cccc(-n2c(O)c(/C=N/Nc3nc4c(c(=O)n(C)c(=O)n4C)n3C)c(=O)[nH]c2=S)c1	-15.0%	-10.3%	-6.3%	0.8%	-25.5%	31.6µM*
CC12CCC3C(CCC4C/C(=N\O)CCC43C)C1CCC2O (configuration not stated)	x	x	x	x	x	2.5%
CN1CCN2C(=O)N(Cc3cccnc3)C[C@H]2C1	x	x	x	x	x	-0.3%[176 µM]
CCCCn1c(O)c(C(C)=NCCc2c[nH]c3ccccc23)c(=O)[nH]c1=O	-9.1%	-1.7%	-10.5%	6.8%	-23.6%	-71.9%
COc1ccc(CN2C(=O)CC(=O)NC2=O)cc1	5.1%	2.2%	-1.9%[57.1 µM]	3.9%	-12.2%	-12.0%
CC(C)CCOP(=O)(c1ccc(N(C)C)cc1)C(O)c1ccc(Cl)cc1Cl (configuration not stated)	-22.6%	1.8%	35.5µM*	5.0%	-7.3%	u
CC(C)CCOP(=O)(c1ccc(N(C)C)cc1)C(O)c1ccc(C(C)C)cc1 (configuration not stated)	-13.9%	-18.3%	u	-15.3%	-26.6%	-24.2%
Oc1cccc2cccnc12	x	x	x	x	x	9.28µM*!
CC(=O)c1cccc(NC(=O)OC[C@H]2C[C@@H]3CCN2C[C@@H]3c2cc(C3CCCC3)nc(C)n2)c1	x	x	x	x	x	-2.2%
CC(=O)O[C@H]1C[C@H](O[C@H]2[C@@H](O)C[C@H](O[C@@H]3[C@@H](O)C[C@H](O[C@H]4CC[C@@]5(C)[C@H](CC[C@@H]6[C@H]5C[C@@H](O)[C@]5(C)[C@@H](C7=CC(=O)OC7)CC[C@]65O)C4)O[C@@H]3C)O[C@@H]2C)O[C@H](C)[C@H]1O[C@@H]1O[C@H](CO)[C@@H](O)[C@H](O)[C@@H]1O	x	x	x	x	x	12.8%
COCCNC(=O)c1c(N)n(CCC(C)C)c2nc3ccccc3nc12	44.7µM*	-4.0%	79.4µM*	4.8%	u	u
C=C[C@H]1CN2CC[C@H]1C[C@@H]2CNC(=O)Nc1ccc(Br)cc1	x	x	x	x	x	-7.6%[176 µM]
COc1ccc(Cc2c(O)[nH]c(=S)[nH]c2=O)cc1	-12.1%	-4.5%	-6.7%	-0.6%	-7.6%	28.2µM*
O=C(N/N=C/c1c(O)n(CCC2=CCCCC2)c(=S)[nH]c1=O)c1ccccc1	-12.9%	-3.7%	-6.0%	-2.5%	-9.5%	28.2µM*
N[C@@H](Cc1ccc(Oc2cc(I)c(O)c(I)c2)c(I)c1)C(=O)O	x	x	x	x	x	5.1µM*
COc1cc2c(cc1OC1CCCC1)NC(=O)C21CCN(C(=O)c2cccc(O)c2)CC1	x	x	x	x	x	-12.5%[176 µM]
NC(=O)c1cn(C2OC(CO)C(O)C2O)c2ncnc(N)c12 (configuration not stated)	-1.3%	6.8%	12.1%	-0.3%	-16.6%	17.8µM*!
Cc1ccc(/C=C2\C(=O)NC(=O)N(Cc3ccccc3Cl)C2=O)o1	u	-11.3%	-0.4%	-2.1%	-4.0%	31.6µM*
COc1ccc2c(c[n+](C)c3c4cc5c(cc4ccc23)OCO5)c1OC	x	x	x	x	x	9.68µM*!
Cc1nc2c(=O)n(C)c(=O)nc-2n(C)n1	100µM*	-1.2%	u	u	0.0316µM*	0.0%
O=P(Nc1cccnc1)(Oc1ccccc1Cl)Oc1ccccc1Cl	-14.0%	5.9%	56.2µM*	6.1%	-7.3%	-24.6%
Cc1nc(-c2cccs2)cc([C@H]2CN3CC[C@H]2C[C@@H]3CNC(=O)Nc2cccc(C(F)(F)F)c2)n1	x	x	x	x	x	-6.0%
COc1cc2c(ccc3c4cc(OC)c(OC)cc4c[n+](C)c23)cc1O	-1.9%	2.5%	-2.1%	2.5%	-8.4%	-5.5%
Cc1nonc1CC(=O)N1C[C@H](O)[C@@H](N2CCC(O)CC2)C1	x	x	x	x	x	12.6µM*
SMILES	EPAC1 antag	EPAC1 ag	EPAC2 antagonist	EPAC2 ag	USP1-UAF1 inh	ALOX12 inh
O=C1[C@H]2CNC[C@H]2C(=O)N1CCc1ccccc1	x	x	x	x	x	0.7%
COc1ccc(OC)c(N2C(=O)/C(=C/c3ccco3)C(=O)NC2=S)c1	8.91µM*	4.3%	u	2.6%	15.8µM*	x
C=C1C(=O)O[C@@H]2C[C@@H](C)[C@@H]3C=CC(=O)[C@@]3(C)[C@@H](OC(=O)CC(=O)O[C@H]3[C@@H]4C(=C)C(=O)O[C@@H]4C[C@@H](C)[C@@H]4C=CC(=O)[C@]43C)[C@H]12	39.8µM*	-21.9%	u	-4.8%	u	u
Cc1ccc([N+](=O)[O-])[c]2c1[O][Hg]2	x	x	x	x	x	0.051µM*
CCCCCCCCn1sccc1=O	5.1%	-37.5%	29.3%	-7.6%	-16.1%	44.7µM*
NC(=O)c1cn(C2CCCCC2)c2ccccc2c1=O	-2.2%	-0.5%	-5.4%	1.1%	-9.4%	-6.0%
O=C(Nc1ccc(=O)n2c1[C@@H]1C[C@@H](CN(S(=O)(=O)c3ccccc3)C1)C2)c1cncnc1	x	x	x	x	x	69.1%
O=C(NC1CC1)[C@H]1CN2CCC1C[C@@H]2Cn1cc(CCO)nn1 (some centres not stated)	x	x	x	x	x	7.4%[176 µM]
O=C(C1CCCC1)N1[C@H]2CC[C@@H]1c1cnc(-c3ccc(F)cc3)nc1C2	x	x	x	x	x	12.3%
O=C1C(=O)c2cccc3cccc1c23	13.8%	-6.1%	-3.0%	1.0%	-13.8%	-16.8%
CCN1CCN(S(=O)(=O)c2ccc(Cl)c(C(=O)Nc3ccc(C(=O)N(CC)CC)cc3)c2)CC1	3.5%	-8.4%	5.0%	-0.4%	u	20µM*
CCS(=O)(=O)N1[C@H]2CC[C@@H]1c1cnc(-c3ccc(F)cc3)nc1C2	x	x	x	x	x	25.2%
CC[C@H]1CN2CC[C@H]1C[C@@H]2CNC(=O)NC(C)C	x	x	x	x	x	20.4%[176 µM]
C=CCn1cc(C=C2C(=O)NC(=O)NC2=O)c2ccccc21	u	-74.7%	1.8%	-24.9%	176.2%	u
Cc1ncc2c(n1)C[C@@H]1CC[C@H]2N1C(=O)CCc1ccccc1	x	x	x	x	x	18.2%
COc1cc2c(cc1Oc1ccccc1)NC(=O)C21CCN(C(=O)c2cccnc2)CC1	x	x	x	x	x	10.2%[176 µM]
COc1ccccc1N1CCN(Cc2ccc3c(c2)OCO3)CC1	-0.1%	10.2%	-1.0%	9.8%	-16.2%	0.708µM*
